# Screens as filed in PubChem.
# CASP6 VEID inh: inhibitors of human caspase-6. purified caspase-6, Z-VEID-R110 cleavage fluorescence. P55212. AID 686996. 350,000 compounds, 0.53% hits. inhibition, % at 12.5 µM;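 active = mean inhibition across replicates at least about 35%, with every replicate also reaching that limit, limit read from the data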;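 also: 0% = median of neutral control wells and 100% = no fluorescence left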
# miR-122 sensor: inhibitors of miR-122 in Huh7 cells. Huh7 miR-122 Renilla luciferase sensor, 48 h; neutral wells = 0, positive control = 100. 340,000 compounds, 0.3% hits. activation (reporter increase), % at 12.5 µM;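 active = mean replicate activation score at least 90 and every replicate individually at or above 90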;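 also: higher luciferase means less miR-122 activity so hits act as miR-122 inhibitors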
# RAD52 anneal inh: inhibitors of human RAD52 DNA annealing | recombinant RAD52 DNA annealing, FRET fluorescence | 360,000 compounds, 0.46% hits | inhibition, % at 18.7 µM | AID 651710;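 active = every replicate showing at least 50% inhibition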
# MLL AF4-AF9 inh: inhibitors of human MLL-AF4/AF9 interaction; P42568; AlphaScreen, biotin-AF4 peptide binding to FLAG-AF9; inhibition, % at 10 µM; 350,000 compounds, 0.47% hits;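 active = every replicate reaching a set inhibition limit, whatever the replicate mean, cut at about 25% in these data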;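 also: 0% = plate neutral control median and 100% = total signal loss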
# Target sequence (P42568 whole entry, looked up): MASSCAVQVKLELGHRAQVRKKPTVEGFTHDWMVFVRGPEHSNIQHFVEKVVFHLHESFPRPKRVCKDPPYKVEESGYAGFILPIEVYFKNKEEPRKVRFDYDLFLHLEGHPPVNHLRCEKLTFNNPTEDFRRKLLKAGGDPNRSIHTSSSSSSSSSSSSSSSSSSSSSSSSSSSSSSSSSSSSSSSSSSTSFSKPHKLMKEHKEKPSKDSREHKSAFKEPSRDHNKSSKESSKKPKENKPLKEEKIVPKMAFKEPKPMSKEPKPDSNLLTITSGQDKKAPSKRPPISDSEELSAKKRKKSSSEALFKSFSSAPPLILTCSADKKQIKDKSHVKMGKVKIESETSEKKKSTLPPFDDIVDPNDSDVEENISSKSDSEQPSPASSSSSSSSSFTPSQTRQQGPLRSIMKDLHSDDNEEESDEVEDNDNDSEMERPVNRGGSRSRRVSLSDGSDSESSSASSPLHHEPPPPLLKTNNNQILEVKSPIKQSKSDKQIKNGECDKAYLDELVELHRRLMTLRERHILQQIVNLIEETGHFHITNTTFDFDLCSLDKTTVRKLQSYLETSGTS
# NSD2 inh: inhibitors of human histone methyltransferase NSD2. O96028. NSD2 peptide methylation, AlphaScreen, 120 min. inhibition, % at 12.5 µM. 310,000 compounds, 0.54% hits. AID 743445; in the data active = inhibition above about 50%
# An asterisk follows results filed as active; . = no result given; [ ] = dose if it differs, or a comment. A selection: hits, their analogues and other compounds. The true share with any hit is near 1.5%.
SMILES,CASP6 VEID inh,miR-122 sensor,RAD52 anneal inh,MLL AF4-AF9 inh,NSD2 inh
CC(=O)N1[C@@H](CO)[C@@H](c2ccccc2)C12CN(C(=O)Cc1ccccc1)C2,0,.,5,-4,.
O=C(c1ccc2c(c1)OCO2)N1CC(=O)N2[C@H](CO)[C@H](c3ccc(C#CC4CCCC4)cc3)[C@@H]2C1,1,.,-20,2,.
CCN1CCCC1CNC(=O)c1ccc2c(c1)N(Cc1ccccc1F)C(=O)c1ccccc1S2(=O)=O (configuration not stated),-16,11,-7,10,15
C[C@@H]1CN([C@@H](C)CO)C(=O)Cc2cc(NC(=O)Cc3ccccc3)ccc2O[C@H]1CN(C)Cc1ccncc1,0,6[16.7 µM],4,1,.
CCN(CC)C(=O)c1ccc(Oc2ccc([N+](=O)[O-])cc2Cl)cc1,-1,-7,-12,7,7
C[C@@H]1CN([C@@H](C)CO)C(=O)c2cc(NC(=O)c3ccccc3)ccc2O[C@@H](C)CCCCO[C@H]1CN(C)CC1CCCCC1,2,-3[16.7 µM],6,27*,.
Cc1ccc(C)n1-c1sc2c(c1C(=O)O)CCCC2,52*,.,-32,-1,.
COCC#Cc1ccc([C@@H]2[C@@H](CO)N3C(=O)CN(C(=O)CN4CCOCC4)C[C@@H]23)cc1,-1,.,-19,-3,.
Cc1ccc(C(=O)NCCSc2ccccc2)cc1S(=O)(=O)Nc1ccccc1,.,94*,.,.,2
COc1ccc(-c2cccc(NS(=O)(=O)c3cc([N+](=O)[O-])ccc3C)c2)nn1,1,135*,-8,-1,3
COc1cccc2cc(C(=O)N3CC(C)OC(C)C3)c(=O)oc12 (configuration not stated),4,-1,-13,-2,-1
Cc1nc(SCC(=O)O)c(C#N)c2c1CCCC2,39*,-12,-24,3,17
CCOC(=O)CCc1nc2ccccc2[nH]1,-2,-2,-14,5,-5
O=C(C[C@@H]1C=C[C@@H](NC(=O)c2ccc(F)cc2)[C@H](CO)O1)NCCc1ccccc1,-14,.,11,-2,.
C[C@H](CO)N1C[C@H](C)[C@@H](CN(C)Cc2ccccc2F)Oc2ncc(/C=C/c3ccccc3)cc2C1=O,0,3[16.7 µM],2,28*,.
C[C@@H]1CN([C@H](C)CO)S(=O)(=O)c2ccc(C#Cc3ccc(F)cc3)cc2O[C@H]1CN(C)C(=O)CN(C)C,4,-23[16.7 µM],61*,19,.
CC(C)c1ccc(-c2nnc(SCC(=O)NC3CC3)n2C)cc1,53*,-6,0,-3,-2
C[C@@H]1CN([C@H](C)CO)C(=O)Cc2cc(NS(=O)(=O)c3ccccc3)ccc2O[C@@H]1CN(C)CC1CC1,-2,-1[16.7 µM],16,3,.
O=C1C(=Cc2ccco2)CCCC1=Cc1ccco1,72*,.,-36,16,22
CN(C)c1ccc(NC(=O)Cn2cc3c(n2)CCCC3)cc1,-5,.,19,31*,.
CCN(C(=O)COC(=O)/C=C/c1ccco1)C1CCCCC1,57*,.,-14,1,10
CN1c2ccc(-c3cccc(F)c3)cc2[C@H]2[C@H](CCN2C(=O)C2CCC2)[C@H]1CO,.,.,-2,28*,.
CCCC(=O)Nc1ccc2c(c1)OC[C@@H](C)N(Cc1nccs1)C[C@@H](C)[C@H](OC)CN(C)C2=O,-3,.,-2,-2,.
Cc1ccc(C)c(-n2c3nc(=O)n(C)c(=O)c-3cc3ccccc32)c1,3,.,-10,-3,0
CC1CCCC(C)N1C(=O)C1CCCCC1 (configuration not stated),59*,-3,-5,0,.
SMILES,CASP6 VEID inh,miR-122 sensor,RAD52 anneal inh,MLL AF4-AF9 inh,NSD2 inh
Cc1ccc(C(=O)N/C(=C\c2ccc(-c3ccc(Br)cc3)o2)C(=O)NCCCN(C)C)cc1,-23,.,-44,25*,3
CC(=O)c1ccc(OCC(=O)Nc2ccc(N3CCCCC3)cc2)cc1,-9,13,1,26*,8
O=C(N[C@H](Cc1ccccc1)C(=O)N1CCN(C(=O)N2CCOCC2)CC1)[C@H]1O[C@@H](n2ccc(=O)[nH]c2=O)[C@H](O)[C@@H]1O,51*,.,-12,.,.
COc1ccccc1NC(=O)CSc1sc2c(O)cc(=O)[nH]c2c1C#N,31,6,-24,3,.
CCOC(=O)/C=C(\C)Sc1cc(O)c2ccccc2c1O,94*,31,-2,19,.
CN1C(=O)c2cc(NC(=O)Cc3cccs3)ccc2OC[C@H]2O[C@H](CC(=O)O)CC[C@@H]21,-2,-4[16.7 µM],-10,-1,.
O=C1CCCN1CCCNc1ncnc2c1[nH]c1ccc(Cl)cc12,1,.,14,.,1
O=C(c1cccc(F)c1)N1CCCCN2[C@@H](CO)[C@@H](c3ccc(-c4ccc(F)cc4)cc3)[C@@H]2C1,0,3[16.7 µM],53*,8,.
CO[C@H]1CN(C)C(=O)c2cc(NC(C)=O)ccc2OC[C@H](C)N(Cc2ccccc2F)C[C@@H]1C,1,-14[16.7 µM],-7,3,.
CCN1[C@@H]2c3ccc(-c4ccncc4)c(=O)n3C[C@@H]2[C@@H](CO)[C@@H]1C(=O)Nc1ccccc1,-2,-2[16.7 µM],-15,1,.
CC(=O)Nc1ccc(NC(=O)C(C)OC(=O)c2ccccc2NS(=O)(=O)c2cccs2)cc1 (configuration not stated),3,0,-11,3,-1
C[C@H](CO)N1C[C@H](C)[C@@H](CN(C)Cc2ccc(Cl)c(Cl)c2)Oc2ccc(NC(=O)Nc3cccc4ccccc34)cc2CC1=O,-2,-12[16.7 µM],54*,2,.
Cc1noc(C)c1NC(=O)Nc1ccc2c(c1)C(=O)N([C@H](C)CO)C[C@H](C)[C@@H](CN(C)C)OCCCC[C@@H](C)O2,.,7[16.7 µM],.,.,.
O=C(C[C@@H]1CC[C@@H]2[C@H](COC[C@H](O)CN2S(=O)(=O)c2ccccc2)O1)NCc1ccc(-c2ccccc2)cc1,-5,0[16.7 µM],18,6,.
CO[C@H]1CN(C)C(=O)c2ccc(NC(=O)c3cnccn3)cc2OC[C@H](C)N(CC2CC2)C[C@H]1C,2,.,-1,-1,.
CC(C)CSC1=NSC2=NC(=O)/C(=C\c3coc4ccccc4c3=O)C(=N)N12,.,.,.,.,12
N#Cc1c(N2CCCCC2)nc(N)c2c(N)nc3c(c12)CC(CCl)O3 (configuration not stated),0,.,-9,-2,-1
CC1=[N+](C)c2c(ccc3cccnc23)C1(C)C,0,.,-38,29*,.
C=C(C)COc1ccc(-c2nc(N)ncc2-c2ccc(OC)c(OC)c2)c(O)c1,0,.,-9,6,2
CC(=O)N1c2ccc(S(=O)(=O)NCCC(=O)N(C)Cc3ccccc3)cc2CC1C (configuration not stated),1,10,2,-3,2
C[C@@H]1CN([C@@H](C)CO)C(=O)Cc2cc(NC(=O)C3CCCCC3)ccc2O[C@H]1CN(C)S(=O)(=O)c1ccc(F)cc1,-3,-7[16.7 µM],-13,-8,.
O=C(Nc1ccccc1F)N1C[C@H]2[C@@H](c3ccccc31)[C@@H](CO)N2C(=O)c1ccc(F)cc1,2,240*[16.7 µM],-7,-2,.
